# According to PubChem BioAssay:
# Calls of active or inactive are those of the source. How the calls were made is not given here.
# Tested on: Aerobactin synthetase IucA (Klebsiella pneumoniae hvKP1)
# Experiment: Biochemical IucA enzyme inhibition primary screen of the Spectrum library (AID 1346200);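 further: 100% = wells without compound and 0% = wells lacking enzyme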
# Details: malachite green pyrophosphate, A620, at 8 µM, active compounds read low
row,SMILES,activity remaining
1,O=C1CCC(N2C(=O)c3ccccc3C2=O)C(=O)N1 (stereo not given),117% (inactive)
2,CC1(C)S[C@@H]2[C@H](NC(=O)C(C(=O)O)c3ccccc3)C(=O)N2[C@H]1C(=O)O (stereo not given in full),114% (inactive)
3,O=C(O)c1cccnc1,120% (inactive)
4,OC[C@H]1OC([S-])[C@H](O)[C@@H](O)[C@@H]1O.[Au+] (stereo not given in full),109% (inactive)
5,C[C@H](CC(=O)C(O)C(C)(C)O)[C@H]1C(=O)C[C@@]2(C)C3=CCC4C(C)(C)[C@@H](O[C@@H]5OC[C@@H](O)[C@H](O)[C@H]5O)CC[C@@]45C[C@@]35[C@@H](O)C[C@]12C (stereo not given in full),109% (inactive)
6,CC(=O)Oc1cc(C)c2c(c1C(OC(C)=O)OC(C)=O)Oc1c(c(C)c(OC(C)=O)c3c1C(OC(C)=O)OC3=O)OC2=O (stereo not given),96.1% (inactive)
7,CC1OC(O[C@H]2/C=C/C=C/C=C/C=C/C=C/C=C/C=C/[C@H](C)[C@@H](O)[C@@H](C)[C@H](C)OC(=O)CC(O)CC(O)CCC(O)C(O)CC(O)CC3(O)C[C@H](O)C(C(=O)O)C(C2)O3)C(O)[C@H](N)C1O (stereo not given in full),89.3% (inactive)
8,C=C(C)[C@H]1COc2cc3oc(=O)ccc3cc2O1,118% (inactive)
9,C[C@@H]1O[C@@H](OC[C@H]2OC(Oc3c(-c4ccc(O)c(O)c4)oc4cc(O)cc(O)c4c3=O)[C@H](O)[C@@H](O)[C@@H]2O)[C@H](O)[C@H](O)[C@H]1O (stereo not given in full),101% (inactive)
10,Cc1ccc(O)cc1,102% (inactive)
11,CN(CCOc1ccc(CC2SC(=O)NC2=O)cc1)c1ccccn1 (stereo not given),113% (inactive)
12,O=c1c(-c2ccccc2)coc2cc(O)cc(O)c12,109% (inactive)
13,c1ccc2[nH]c(-c3cscn3)nc2c1,111% (inactive)
14,NC(Cc1c[nH]c2ccccc12)C(=O)O (stereo not given),107% (inactive)
15,C=C[C@@]1(C)CC(=O)[C@@]2(O)[C@](C)(O1)[C@@H](OC(C)=O)[C@@H](O)C1C(C)(C)CC[C@H](O)[C@@]12C (stereo not given in full),82.4% (inactive)
16,Nc1ccc(C(=O)NCC(=O)O)cc1,111% (inactive)
17,CC(=O)OCC(=O)[C@@]1(O)CCC2C3CC[C@@H]4C[C@H](O)CC[C@]4(C)C3C(=O)C[C@@]21C (stereo not given in full),97.5% (inactive)
18,Cc1cccc(N(C)C(=S)Oc2ccc3ccccc3c2)c1,116% (inactive)
19,COC(=O)[C@H](c1ccccc1Cl)N1CCc2sccc2C1,119% (inactive)
20,c1ccc(-c2ccc(C(c3ccccc3)n3ccnc3)cc2)cc1 (stereo not given),111% (inactive)

row,SMILES,activity remaining
1,N[C@H](C(=O)O)[C@@H]1CC(Cl)=NO1,112% (inactive)
2,Cn1c([N+](=O)[O-])cnc1COC(N)=O,104% (inactive)
3,COc1cc(/C=C/C(=O)O)cc(OC)c1OC,111% (inactive)
4,CC1=C(C/C=C(\C)CCC[C@H](C)CCC[C@H](C)CCCC(C)C)C(=O)c2ccccc2C1=O,114% (inactive)
5,N#Cc1ccc2c(c1)N(CCCN1CCC(O)CC1)c1ccccc1S2,111% (inactive)
6,O=C(N[C@@H](CO)[C@H](O)c1ccc([N+](=O)[O-])cc1)C(Cl)Cl,114% (inactive)
7,O=C(O)c1ccccc1C(=O)Nc1ccc(S(=O)(=O)Nc2nccs2)cc1,98.2% (inactive)
8,CC(=O)OCC(=O)[C@@]1(O)[C@H](OC(C)=O)CC2C3CCC4=CC(=O)C=C[C@]4(C)[C@@]3(F)[C@@H](O)C[C@@]21C (stereo not given in full),120% (inactive)
9,CNCC[C@H](Oc1cccc2ccccc12)c1cccs1,114% (inactive)
10,COc1cc(O)cc(OC)c1OC,104% (inactive)
11,CN(C)c1ccc2nc3ccc(=[N+](C)C)cc-3sc2c1,104% (inactive)
12,CC(=O)c1ccc[nH]1,98.2% (inactive)
13,CCN(CC)Cc1ccc(Nc2ccnc3cc(Cl)ccc23)cc1O,102% (inactive)
14,COC(=O)CCC(C)C1CCC2C3CC[C@@H]4C[C@H](O)CC[C@]4(C)C3C[C@H](O)[C@]12C (stereo not given in full),120% (inactive)
15,C[C@H]1[C@H](NC(=O)/C(=N/OC(C)(C)C(=O)O)c2csc(N)n2)C(=O)N1S(=O)(=O)O (stereo in doubt),113% (inactive)
16,CC1NC(=O)NC1=O (stereo not given),97.3% (inactive)
17,COc1cc(OC)cc(OC)c1,117% (inactive)
18,COc1ccc([C@@H]2CC(=O)c3c(O)cc(O)cc3O2)cc1O,115% (inactive)
19,CCN(CC)CCOC(=O)C(Cc1cccc2ccccc12)CC1CCCO1 (stereo not given),99.1% (inactive)
20,CN1CCC[C@H]1c1cccnc1,117% (inactive)
